COUP-TFII inh – blocks human COUP-TFII nuclear receptor; HEK293T NGFI-A luciferase reporter, luminescence; AID 686940; 370,000 compounds, 0.7% hits; P24468; inhibition, % at 8.6 µM;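 active = inhibition above a per-plate cutoff, mean inhibition of test wells between control levels plus 3 SD, cut at about 38% in these data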;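 note: cells cotransfected with COUP-TFII expression vector driving the NGFI-A reporter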
NCOA3 inh – inhibitors of human steroid receptor coactivator 3 (SRC3); AID 588352; 360,000 compounds, 0.17% hits; HEK293 GAL4-SRC3 luciferase reporter, luminescence; inhibition, % at 3.6 µM; Q9Y6Q9;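 active = inhibition above a per-campaign cutoff, the mean of all compounds plus 3 SD, cut at about 60% in these data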;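 note: higher means less SRC3-driven luciferase light from the GAL4 reporter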
SRC1 inh – human NCOA1 inhibition; Q15788; HEK293 GAL4-SRC1 luciferase reporter, luminescence; inhibition, % at 3.6 µM; 360,000 compounds, 0.12% hits;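 active = inhibition above the campaign mean plus 3 SD, with each screening campaign given its own cutoff, cut at about 60% in these data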
Gli-Sufu antag – Gli-Sufu pathway antagonism | Sufu-KO-LIGHT fibroblasts, Gli luciferase reporter luminescence | inhibition, % at 5 µM | 340,000 compounds, 0.74% hits;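 active = inhibition above about 55%, limit read from the data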
NCOA2 inhibitor – human SRC2 (NCOA2) inhibition. HEK293 GAL4-SRC2 luciferase reporter, luminescence. inhibition, % at 9 µM. 370,000 compounds, 0.17% hits;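 active = inhibition above the mean inhibition of all tested compounds plus 3 SD, set per campaign, cut at about 52% in these data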
NR5A2 inv ag – suppresses constitutive activity of human LRH-1. inhibition, % at 3.6 µM. 360,000 compounds, 0.13% hits. AID 602396. HEK293T StAR-luciferase reporter, LRH-1 transfected, 24 h;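 active = inhibition above the mean inhibition of all tested compounds plus 3 SD, cut at about 73% in these data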
Gal4-VP16 ctr – VP16 inhibition counter-screen for COUP-TFII | shares compounds with COUP-TFII inh | HEK293 Gal4-VP16 luciferase reporter, luminescence | inhibition, % at 8.5 µM | 2,500 compounds, 25% hits; in the data active = inhibition above about 13%
NR2F2 inh conf – confirmation of human COUP-TFII (NR2F2) inhibitors; AID 687008; shares compounds with COUP-TFII inh; 2,500 compounds, 45% hits; HEK293 NGFI-A luciferase reporter, luminescence; inhibition, % at 8.5 µM;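 active = mean inhibition over three repeats above a set limit taken from the earlier primary screen, cut at about 38% in these data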
Numbers stand for hits; - = inactive; . = not tested or not shown. Shown are actives, neighbours in structure and some others; about 1.3% of the full set was active somewhere.

SMILES | COUP-TFII inh | NCOA3 inh | SRC1 inh | Gli-Sufu antag | NCOA2 inhibitor | NR5A2 inv ag | Gal4-VP16 ctr | NR2F2 inh conf
c1cnc(SCC2CCCCC2)c(-c2nc3ccccc3[nH]2)c1 | - | . | . | . | - | . | . | .
CCCC(=O)NC(NC(=S)Nc1c(C)n(C)n(-c2ccccc2)c1=O)C(Cl)(Cl)Cl (centres undefined) | - | - | - | - | - | - | . | .
O=C(Nc1ccccc1C(=O)O)c1cc(S(=O)(=O)N2CCCCC2)c(Cl)cc1Cl | 40.2 | - | - | - | - | - | - | -
COc1ccc(-n2c(-c3ccc(Cl)cc3)c[n+]3c2CCCCC3)cc1 | - | - | - | . | - | - | . | .
COc1cc(C(C#N)N2CCCCC2)ccc1O (centres undefined) | - | - | - | - | - | - | . | .
COC(=O)[C@]12CCCCC=C1N(Cc1ccc(OC)cc1)C(=O)[C@@H]2CC(=O)NCc1cccs1 | - | . | . | . | - | . | . | .
O=c1cc(-c2ccc(O)cc2)oc2ccc3ccccc3c12 | 55 | - | - | - | - | - | 14 | 46
Cn1c(=O)c2cc(S(=O)(=O)N3CCN(CCO)CC3)ccc2n(C)c1=O | - | . | . | . | - | . | . | .
Cc1c(C(=O)NCc2ccc(Cl)c(Cl)c2)sc(=O)n1Cc1ccc(S(=O)(=O)N(C)C)cc1 | 37.7 | - | - | . | - | - | - | -
O=C(Nc1nccs1)c1ccc(S(=O)(=O)NCC2CCCCC2)cc1 | 60 | - | - | - | - | - | - | 41
O=C(NC(Nc1nc2ccc([N+](=O)[O-])cc2s1)(C(F)(F)F)C(F)(F)F)c1ccccc1Cl | 75 | 74 | 73 | 93 | - | 98 | 18 | 74
CN(C(=O)c1cccc(NC(=O)Cc2ccc(NC(=O)C3CCCN(C(=O)CCc4ccccc4)C3)cc2)c1)C1CCCC1 (centres undefined) | 57.8 | - | - | - | - | - | - | 50.7
NS(=O)(=O)c1ccc(CCNC(=O)CN2CCC(Cc3ccccc3)CC2)cc1 | 38 | - | - | - | - | - | - | -
Clc1ccc(CN2CCN(N=Cc3cccc(OCc4ccccc4)c3)CC2)cc1 | - | . | . | . | - | . | . | .
CC(=O)OC1CCC2(C)C(CCC3C4CC=C(C(C)=O)C4(C)OC(=O)CC32)C1 (centres undefined) | 57.2 | - | - | . | 59.2 | - | 37.4 | 44.2
C#CCOCCOCCOCCNc1nc(N2CCN(C(=O)[C@H]([C@@H](C)CC)n3cc(CCCCN)nn3)CC2)nc(N2CCN(C(=O)[C@H](Cc3ccc(O)cc3)n3cc(CCO)nn3)CC2)n1 | - | . | . | . | . | . | . | .
CN1Cc2nnn(Cc3ccccc3)c2-c2ccccc2S1(=O)=O | - | . | . | . | - | . | . | .
Cc1ccc(S(=O)(=O)n2ccc3c(OCCOCCNCc4ccc(F)cc4)cccc32)cc1 | 43.0 | - | - | - | - | - | - | -
O=S(=O)(NCc1ccccc1)c1ccc(-c2cnc(C3CC3)o2)cc1 | - | - | - | - | - | - | . | .
Cc1ccc(C(=O)N/N=C/c2ccc([N+](=O)[O-])s2)cc1 | 53.5 | - | - | - | 82.8 | - | 84.5 | 92.6
Brc1ccc(-c2nn3c(-c4ccccc4)nnc3s2)o1 | - | . | . | . | - | . | . | .
CCCS(=O)(=O)c1cnc(C2COc3ccccc3O2)nc1N (centres undefined) | 72 | - | - | - | 69 | - | 42 | 79
CCCC1CCC2(CC1)CCC2OC(=S)NCCc1ccc(Cl)cc1 (centres undefined) | - | . | . | . | . | . | . | .
CC(O)c1nc2ccccc2n1C/C=C/c1ccccc1 (centres undefined) | - | - | - | - | - | - | . | .
COc1ccc2c(c1)C(C)=CC(C)(C)N2S(=O)(=O)c1ccc(NC(C)=O)cc1 | - | - | - | - | - | - | . | .
SMILES | COUP-TFII inh | NCOA3 inh | SRC1 inh | Gli-Sufu antag | NCOA2 inhibitor | NR5A2 inv ag | Gal4-VP16 ctr | NR2F2 inh conf
O=S1(=O)c2ccc(Br)cc2OC[C@@H](Cc2ccccc2)N1Cc1cn(CCC2OCCCO2)nn1 | - | . | . | . | - | . | . | .
CS(=O)(=O)c1ccc(NC(=O)c2cccc(S(=O)(=O)N3CCN(Cc4ccccc4)CC3)c2)cc1 | 41 | - | - | - | - | - | - | -
Nc1nc(N)c2cc([N+](=O)[O-])ccc2n1 | - | - | - | - | - | - | . | .
CC1=C(C(=O)OCc2ccc3c(c2)OCO3)C(c2ccc(F)cc2)NC(=O)N1 (centres undefined) | 38 | - | 74 | - | - | - | 23 | -
O=C(C1CCCN(S(=O)(=O)c2cccc3nsnc23)C1)N1CCc2ccccc2C1 (centres undefined) | 40.6 | - | - | - | - | - | - | -
CCOc1cc(C(=S)N2CCOCC2)ccc1OS(=O)(=O)c1ccc(NC(C)=O)cc1 | 47.8 | - | - | - | - | - | - | -
COC(=O)[C@]12C[C@H](CC(=O)NCCc3ccccc3OC)C(=O)N(Cc3cccc4ccccc34)C1=C[C@H](C(C)C)O[C@@H]2C1CC1 | - | . | . | . | - | . | . | .
O=C(c1cc(COc2ccc3ncccc3c2)on1)N1CCC[C@H]1CO | 37.5 | - | - | - | - | - | - | -
CC(C)Cn1c(N)c(C(=O)COC(=O)/C=C/c2ccccc2)c(=O)n(C)c1=O | 45 | - | - | - | - | - | - | -
COC(=O)C[C@@H]1CC[C@@H]2[C@H](COc3ccc(NC(=O)c4cccc(OC)c4)cc3C(=O)N2C)O1 | - | . | . | . | - | . | . | .
CN(C)S(=O)(=O)c1cccc(NC(=O)CNc2cccc(S(=O)(=O)N3CCCCC3)c2)c1 | 44.9 | - | - | . | - | - | - | -
CCN(CC)S(=O)(=O)c1ccc(/C=C/C(=O)Nc2cccc(F)c2)cc1 | 38.0 | - | - | - | - | - | - | -
CN(C)/C=C/c1c([N+](=O)[O-])c2ccc(O)cc2n1-c1ccccc1 | 40 | - | - | - | - | - | - | -
COc1ccccc1CC(NC(C)=O)C(=O)NC1CCN(C(=O)NCc2ccccc2)CC1 (centres undefined) | - | - | - | - | - | - | . | .
CCc1cccc(OCC(=O)Nc2ccc(C)c(S(=O)(=O)N3CCCCCC3)c2)c1 | 40 | - | - | - | - | - | - | -
CCN(CC)S(=O)(=O)c1cc(NC(=O)c2ccc(-n3cncn3)c([N+](=O)[O-])c2)ccc1C | 54 | - | - | - | - | - | - | -
COc1ccc(-c2ccc(C(=O)NCc3ccncc3)c3occc23)c(C)c1 | 69 | - | - | . | - | - | - | 56
COc1ccc(Br)cc1CSC(=N)N | - | - | - | - | - | - | . | .
COc1ccc(Oc2c(-c3cccs3)cnn(-c3ccc(C)cc3)c2=O)cc1 | - | . | . | . | . | . | . | .
O=S(=O)(NCc1cn2ccsc2n1)c1ccc(Oc2ccccc2)cc1 | 42 | - | - | - | - | - | - | -

Screens: PubChem BioAssay, several laboratories
